Among all 290,000 compounds or so, about 3,000 (1%) were called active. The sample holds actives, similar compounds and a random draw of the others, so the mix is not that of the screen. A number with no mark means an inactive call. Rule as the data show it: active = inhibition mostly above about 36% (no sharp cut-off); inactive = mostly below about 34%.

This experiment in a line: inhibition of NOD1-driven NF-kB reporter – cell-based, luminescence, uHTS, primary screen (AID 1578).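 Also: HEK-293T reporter cells stimulated with the NOD1 agonist gamma-tri-DAP.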 As to conditions: NOD1-driven NF-kB luciferase reporter cells, at 4 µM, stronger effect = higher value. For orientation: Reporter assays use an easily measured gene product as a stand-in for the process of interest.
With `N#C/C(=C(/O)COC(=O)c1ccc(O)cc1)c1nc2ccccc2[nH]1`, the inhibition – broadly, the relative decrease from the control value, in per cent – is -5.6%. As for `Cc1nnc(SCC(=O)NC(=O)Nc2ccc3c(c2)OCCO3)s1`, the figure is -25.8%. As for `O=C(Nc1ccccc1)Nc1ncc([N+](=O)[O-])s1`, the figure is -0.5%. For the compound `COCCn1nnnc1CN(Cc1cc2cc(OC)c(OC)cc2[nH]c1=O)C1CCCC1`, the inhibition was -13.9%. In the case of `Cc1cccc(Cn2c(O)c(N=NC(=S)Nc3ccccc3F)c3ccccc32)c1`, the inhibition was 14.6%.

In the case of `COc1ccc(N(CC(=O)NC2CCCCC2)C(=O)c2snc(C(N)=O)c2N)cc1`, the inhibition was -27.6%. As for `Cc1ccc2c(c1)C(c1ccc(F)cc1)N(C(=O)c1ccc(S(=O)(=O)N(C)C)cc1)CC(=O)N2` (stereo not given), the figure is 3.7%. Consider `COc1cccc(/C=C2\Sc3ccc(C(=O)NCc4cccnc4)cc3N(C)C2=O)c1`, for which the inhibition was 44.2%. Consider `Cc1ccc(CN2CCN(CCCn3cccn3)CC2CCO)cc1` (stereo not given), for which the inhibition is -31%. Turning to `CN1CCN(c2nc3ccccc3nc2C(C#N)C(=O)OC2CCCCC2)CC1` (stereo not given), the inhibition was 11.4%. As for `CC1/C(=N/O)CC(c2ccco2)NC1c1ccco1` (stereo not given), the figure is -0.7%; as for `O=C(CN1C(=O)C2CC=CCC2C1=O)NC1CCCCC1` (stereo not given), -35.5%; as for `Nc1cccc2nc3ccccc3cc12`, -65%. As for `COc1cccc2cc(C(=O)NC(C)C3CCCO3)c(=O)oc12` (stereo not given), the figure is -27.3%; as for `COc1ccc(-c2nsc3c(N4CCCCC4C)ncnc23)cc1` (stereo not given), 77.6% (active); as for `Cc1cc(C)n(-c2ccc(C(=O)Nc3sccc3C(N)=O)cc2)n1`, -77.9%. As for `CN1CCN(CC(O)COCCOc2ccc(Br)cc2)CC1` (stereo not given), the figure is -26%; as for `CCc1ccc(-n2nnnc2SCC(=O)Nc2ccc(NC(C)=O)cc2)cc1`, -3.5%; as for `COc1ccc(/C=C/C(=O)N2CCN(c3ccccn3)CC2)cc1`, -37.3%.

In the case of `COc1cc(/C=C2/CC/C(=C/c3ccc(O)c(OC)c3)C2=O)ccc1O`, the inhibition was 20.8%. As for `c1ccc(CN=C2NN=C(c3cc4ccccc4o3)CS2)cc1`, the inhibition was -43%.

Consider `COc1ccc(/C=C/c2nc3ccccc3n2C)cc1`, for which the inhibition was 74.4% (active). With `CN(C)c1ccc(/C=C/c2cc[n+](C)cc2)cc1` the figure was 25%. Regarding `COc1ccc(OC)c(S(=O)(=O)N2CCN3CCCC3C2)c1` (stereo not given), the inhibition is -16.6%.

Turning to `CC1=Nc2cc(C(=O)NCC3CCCO3)ccc2Sc2ccc(Br)cc21` (stereo not given), the inhibition is 8.4%. As for `CCOc1cccc(CNc2ccc(O)cc2)c1OCc1ccc(Cl)cc1Cl`, the inhibition is 7.6%. As for `COc1ccccc1N1CCN(C(=O)CSc2nc3ccccc3nc2N2CCCCC2)CC1`, the figure is 8.8%; as for `Cc1[nH]n2c(=O)cc(C(C)(C)C)nc2c1-c1ccccc1`, 85.3% (active). As for `Cc1cccc(Oc2ccc(N)cc2)c1`, the figure is -25.9%; as for `COCCn1c(=S)[nH]c2cc(C(=O)N3CCN(c4cccc(Cl)c4)CC3)ccc2c1=O`, 13.3%; as for `CCCCN(C)Cc1c(C)[nH]c2c(Cl)cccc2c1=O`, -15%. In the case of `COc1ccc(OCc2nnc(SCC(=O)NC3CCCCC3)o2)cc1`, the inhibition was -22.6%.

On to `CC(C)COC(=O)c1cccc2c1-c1ccccc1/C2=N\O`, for which the inhibition was 14.1%. Turning to `COCCNC(=O)C(c1ccc(OC)cc1)N(Cc1ccco1)C(=O)CCC(=O)Nc1ccccn1` (stereo not given), the inhibition is 19.2%. With `O=c1[nH]c2ccc(Cl)cc2c(-c2ccccc2)c1SC(=S)N1CCCCC1` the figure was 47%. As for `CCCCNC(=S)N(C)/N=C/c1ccc(F)cc1`, the figure is 100% (active); as for `CCOC(=O)c1c(NC(=O)c2cccs2)sc2c1CCN(C(=O)OCC)C2`, 14%. Turning to `Clc1cncc(Cl)c1N/N=C/c1ccncc1`, the inhibition is 75.3% (active).

For `COc1ccc(Oc2nccc(OC)c2C#N)cc1`, the inhibition was -18.4%. As for `CN=c1scc(-c2ccccc2Br)n1/N=C/c1ccc[nH]1`, the figure is 12.4%; as for `CC(CC(=O)Nc1ncc([N+](=O)[O-])s1)c1ccccc1` (stereo not given), -19.5%; as for `COc1cccc(CNC(=O)CSCc2cnn(-c3ccccc3)c2-n2cccc2)c1`, 19.5%. Consider `O=Cc1cn(CCC(=O)O)nc1-c1cccc(Br)c1`, for which the inhibition is -28.9%. As for `COc1ccc(NC(=S)N2CCN(c3ccccn3)CC2)cc1`, the figure is -4.7%; as for `O=C(CSc1nnnn1-c1ccccc1)CC(=O)Nc1ccc(Cl)cc1`, 73.1% (active); as for `Cc1nn(-c2ccccc2)c(C)c1C(=O)OCC(=O)N1CCN(S(=O)(=O)c2ccccc2)CC1`, -0.7%. Turning to `O=C(Nc1sc2c(c1C(=O)O)CCCC2)c1cccs1`, the inhibition is 43.6%. For `CCOC(=O)C(Cc1ccccc1)NC(=O)CNC(C)=O` (stereo not given), the inhibition is -11.4%.

Turning to `O=C(NCc1ccco1)c1ccc(Cl)c(S(=O)(=O)Nc2ccccc2)c1`, the inhibition is -15%. `COc1ccc(OCc2cc(C(=O)N3CCCCCCC3)no2)c(Cl)c1`: the inhibition is -23.7%. Turning to `CCCc1cc(C(=O)Nc2cc(C)nn2-c2ccccc2)no1`, the inhibition is 9.1%.

As for `Cc1ccc(C(=O)N(CC(=O)NC2CCCCC2)c2ccccc2F)s1`, the inhibition was -27%. For `O=C1NC(=S)S/C1=C\C=C\c1ccc([N+](=O)[O-])o1`, the inhibition was 39.6% (active).

In the case of `O=[N+]([O-])c1cc(S(=O)(=O)NCCN2CCOCC2)ccc1Sc1nnnn1-c1ccccc1`, the inhibition was 46.1%. Turning to `Cc1cc(C)c(C(=O)COC(=O)CCNS(=O)(=O)c2c(Cl)cccc2Cl)cc1C`, the inhibition is -13.2%.

On to `N=c1ccn(Cc2ccc(Cl)cc2)cc1`, for which the inhibition is 30.5%. Regarding `CCOc1cc(Cl)c(NC(=O)CC)cc1OCC`, the inhibition is -18.6%. For `CC(=O)Nc1ccc(S(=O)(=O)N(C)c2ccccc2)cc1`, the inhibition is -12.7%. For `Cc1ccccc1NC(=O)CC1SCCNC1=O` (stereo not given), the inhibition is 11.3%. With `CN(C)c1ccc(/C=C2\C(=N)N3N=C(CC(=O)N4CCCC4)SC3=NC2=O)cc1Br`, the inhibition is -16.4%. `N#C/C(=C(/O)c1ccc(Cl)cc1)c1nc2ccccc2[nH]1`: the inhibition was 3.5%. As for `Cc1[nH]oc(=O)c1N=Nc1c(Cl)cccc1Cl`, the figure is -17%. For the compound `COc1cc(/C=C/C(=O)Nc2nc3ccc(S(=O)(=O)N(C)C)cc3s2)cc(OC)c1OC`, the inhibition was 28.3%.

With `Cn1c(=O)n(C)c2cc(NC(=O)c3ccccc3NS(C)(=O)=O)ccc21`, the inhibition was 44.4%. As to `O=C1C=C(Nc2ccccc2)c2ccccc2C1=O`, the inhibition is -24.6%. Regarding `Cc1cccc(CS(=O)(=O)c2ncc(Cl)c(C(=O)NCc3ccc4c(c3)OCO4)n2)c1`, the inhibition was 70.3% (active). With `CCn1cc(C(=O)NCC(OC)OC)c(=O)c2cc(S(=O)(=O)N(C)C3CCCCC3)ccc21` the figure was 59% (active); with `Nc1ccccc1Nc1cc(-c2ccccc2)nn1-c1ccccc1`, -20.6%. As for `CCOC(=O)c1sc(N(Cc2ccccc2)C(=O)COC(=O)c2ccccc2O)nc1C`, the figure is -48%; as for `Cc1csc2c(N3CCN(C(=O)Nc4ccc(OC(F)(F)F)cc4)CC3)ncnc12`, 22.6%.

Regarding `O=C(NC(=S)N1CCN(Cc2ccc3c(c2)OCO3)CC1)c1ccc(Cl)cc1`, the inhibition is -3.6%. With `N#Cc1ccccc1NC(=O)c1ccc2c(Cl)c3c(nc2c1)CCCC3` the figure was 66.5% (active); with `COc1ccccc1C(=O)NC1CC2CCC(C1)N2Cc1ccccc1` (stereo not given), -9.7%. As for `CC(=O)c1cccc(NC(=O)N2CCCCCC2)c1`, the figure is -8.3%; as for `CCCn1c2ccccc2c2cnn(CC(=O)NC3CCCCC3)c(=O)c21`, -26.9%; as for `COc1ccc2nc(NC(=O)c3cccs3)sc2c1`, -15.7%. With `O=C1N=C2N(CCN3CCCCC3)c3ccccc3N2/C1=C\c1ccc([N+](=O)[O-])o1` the figure was 84.9% (active). `COCCn1c(C)cc(C2=NNC(=Nc3ccccc3F)SC2)c1C`: the inhibition was 65.1% (active).

Consider `CCCCNS(=O)(=O)c1ccc2nc(SCC(=O)Nc3sccc3C#N)[nH]c2c1`, for which the inhibition was 65.5% (active). As for `CCC(=O)NCCc1nc2cc(NC(=O)COc3ccccc3)ccc2n1C`, the figure is -21.6%; as for `CCCCN1C=CC(=C2N=c3cccc([N+](=O)[O-])c3=N2)C=C1`, 35.9%. With `Cc1ccc(C(=O)NCCn2cc(SCC(=O)Nc3cc(C)on3)c3ccccc32)cc1` the figure was -10.3%; with `Cc1ccc(C(=O)N2CCCC(N3CCN(c4cccc(C(F)(F)F)c4)CC3)C2)s1` (stereo not given), -29.8%; with `O=C(NCCc1ccccc1)C(=O)NCC1OCCN1S(=O)(=O)c1ccc(Cl)cc1` (stereo not given), -1.1%. As for `CCOc1ccc(CCNC(=O)C2CCC(=O)N2C2CCCCC2)cc1OCC` (stereo not given), the inhibition was 6%. As for `C=CCNc1cnn(-c2ccc(C)cc2)c(=O)c1Sc1ccc(C)cc1`, the figure is 11.6%; as for `Cc1ccc(NCc2ccncc2)c(Br)c1`, 63.7% (active). With `CCOCCOC(=O)c1[nH]c2c(c1C)C(=O)CC(c1cc(OC)c(OC)c(OC)c1)C2` (stereo not given), the inhibition was 4.2%. Turning to `CCC(=O)Nc1c2c(nn1-c1ccccc1)CSC2`, the inhibition was -26%.

For the compound `COc1ccc2c(c1)sc1nc(-c3ccccc3)cn12`, the inhibition is 34.4% (active). With `Cc1ccc(S(=O)(=O)CC(=O)c2ccccc2)cc1` the figure was -10%; with `CCN(C(=O)COC(=O)/C=C/c1cccc([N+](=O)[O-])c1)c1ccccc1`, -31.8%; with `FC(F)(F)c1ccc(/C=N/NC(=S)NC2CCCCC2)cc1`, -19.8%. Turning to `Cc1ccc(-c2nc(CS(=O)CC(=O)NC(C)CCc3ccccc3)c(C)o2)cc1` (stereo not given), the inhibition was 41.4% (active). With `Cc1cccc(C(=O)Nc2sc3c(c2C(=O)O)CCC3)c1` the figure was -0.7%.

The values above are taken from PubChem BioAssay AID1578 (Sanford-Burnham Center for Chemical Genomics, 2009).
